Experimental findings from publication PMC12864922, “TDP-43 directly inhibits mRNA accumulation in neurites through modulation of mRNA stability” are described below.

In all, about 9,900 sequences were measured (“r (bound/input frequency ratio)”: median about 0.7, highest 2% from about 6.5 on). Many of the other results were omitted from the sample, so the highest values are more common in it than they were.

B1: ENSMUSG00000058297.560|Spock2|93:97;225:231 (ssRNA)
RNA: GGGAGUUCUACAGUCCGACGAUCGCUUCGAUAUCCGCAUGCUAACCUGGGGGUGCAAAAGGAGAUUCAAGACAUCCGUACCAAGUCAGGCAGAGCUACCCGCUUCUCAGCCCGUGUCCCACUUAAAACCGUCCGAACACAAAUCACUGAGCUUAGAGUUAAACAUUGUGGUCAAGUGCUUGGGUUCCGUCUGUAGAUUUAAGUGCUGACGUUGUAUCUCUCAGUAAUUUUAGAUGUCUUUUAAAAAAUCUGAACAAGUGUUAGACCCCACACACCGUUGGUGGGCACUCAAGCAUCCCGUGGGCUCUUGCGGUCGCACUAGUGUGGAAUUCUCGGGUGUCAAGG
B2: ENSMUSG00000042529.275|Kcnj12 (ssRNA)
RNA: GGGAGUUCUACAGUCCGACGAUCGCUUCGAUAUCCGCAUGCUAUUACCUGCCACUCACCUCUCUAUCUAGUUGUCGAGUCUAGGGAAGGGCAGAGGGUGGGUCCUGGCCACUGGGUGCCACUGUGGGAGCCGGGGCACCUGUCAUUCUUUCUGAGUAGGUGGGCCUGUAUCCAGAGCAGGGUCUAGGGGCUCCUGCUCCCGGCUCAUCUCAGUGGCCUGAAGCAUUCAAAACUCUAGCCAGCCCCAUCCUCCUCCCUGCCAGAAUGGUCCAGUCCCUGGGCCCUGCUGGAGAGCAGCUCAAACCUCUUGCGGUCGCACUAGUGUGGAAUUCUCGGGUGUCAAGG
B3: ENSMUSG00000042529.296|Kcnj12 (ssRNA)
RNA: GGGAGUUCUACAGUCCGACGAUCGCUUCGAUAUCCGCAUGCUAUCCAGAGCAGGGUCUAGGGGCUCCUGCUCCCGGCUCAUCUCAGUGGCCUGAAGCAUUCAAAACUCUAGCCAGCCCCAUCCUCCUCCCUGCCAGAAUGGUCCAGUCCCUGGGCCCUGCUGGAGAGCAGCUCAAACUGCCUUUCAUCUCUGCCAAAGGCAGGCAGAUGCUGUAUUUUCAAAUUCUCCUGCCCUCUUUUCCCCUUUUUCCCUGUAUUUAUUUAUUGCUUGUGCUAAAGACCAAACUAGCCGCCCCCUUUAGUGCUCUUGCGGUCGCACUAGUGUGGAAUUCUCGGGUGUCAAGG
B4: ENSMUSG00000090935.16|Synj2bp (ssRNA)
RNA: GGGAGUUCUACAGUCCGACGAUCGCUUCGAUAUCCGCAUGCUAAUAUGAACGGACGGGUGGAUUAUUUAGUCACGGAGGAAGAGAUCAACCUGACGAGAGGACCUUCGGGUAAAUGGCCAAGAUCUGAAGAACCUGCUGCACCAAGAUGCUGUAGACCUCUUCCGUAAUGCGGGAUGUGCUGUGUCCCUGAGAGUACAGCACAGGUUACCAGUGCAGAAUGGACCUAUAGUACAUCGAGGUGAAGGAGAGCCAAGUGGAGUUCCUGUAGCUAUGGUGCUGCUACCAGUGUUUGCCCUCACCAUCUCUUGCGGUCGCACUAGUGUGGAAUUCUCGGGUGUCAAGG
B5: ENSMUSG00000061578.1096|Ksr2 (ssRNA)
RNA: GGGAGUUCUACAGUCCGACGAUCGCUUCGAUAUCCGCAUGCUAAGAAGGCUGGGGGAGCUUUCAGGGGUGUGGCCAGUUAUGUACAGAUGUGAAGCUGAGGUCUGAAGGAAAUGGAGGAAGUAGGAAGAUCAGACUGGUUGAAUUAGAAGUCUGUCACUCUAGGUGCUAAGUGACCUUGGACCCAGUCAGUUCUUGGAUUUCUGUUGUAGCCCAGGCUAGCCUCGAACCCUUGAUCCUCCUGUUCCUGGUAGAGAAACAGCCACUAAAUGGUGGGAUAGAAUGUGACUGCUCUAUCCCCGAUCCUCUUGCGGUCGCACUAGUGUGGAAUUCUCGGGUGUCAAGG
B6: ENSMUSG00000029636.193|Wasf3 (ssRNA)
RNA: GGGAGUUCUACAGUCCGACGAUCGCUUCGAUAUCCGCAUGCUAAGCCAGUUGCCCGGGCAGAGACCUGACUUCCCCUCUCCUGCCCUGAUCCUUUUUACCAAAUGGCGAUUCCAUAGUCCUGGCUGAGGCAGGGGCUCAAAGUCCAGUGUCUGCUUUGCAAUUCUGGAAGGACAGCUGCUUAUUUAAAUAAGUCUGUGAUAUCCGCAGGCUUGGGUUACAGGGAGGACCUUGCAGAGGGACCAGGACACUGCCUUCCCUUAGGUGCAUUAUUUACGUGGCCUGCAGCUCUUAAUAUCUCUCACCUCUUGCGGUCGCACUAGUGUGGAAUUCUCGGGUGUCAAGG
B7: ENSMUSG00000058297.30|Spock2 (ssRNA)
RNA: GGGAGUUCUACAGUCCGACGAUCGCUUCGAUAUCCGCAUGCUACAGGCAACUUAGCAAAUGGAUCCGGAAGUCAGUGCGGAGGACCCUGGCUCCAGUGGGGGAGGACUGGGGAGUGUGGCUUGUGUGUAUGUGUGAUAUGAGAUGUGUGUGUAUGAUGUGAGAUGUGAGUGUGUGAUGUGAGAUGUGUGUAUGUGAGAUGUGUGUGUGUGUGUGUGUGUGUGUGAUGUGAGUCACCCAAAGGUCCCUAUGUUAUUGAUUUUCAAAUGCACACUUUCACACACAAGGAUACACUAACAGACCAACUCUUGCGGUCGCACUAGUGUGGAAUUCUCGGGUGUCAAGG
B8: ENSMUSG00000058297.30|Spock2|71:75;79:92;101:112;126:132;141:150;156:181 (ssRNA)
RNA: GGGAGUUCUACAGUCCGACGAUCGCUUCGAUAUCCGCAUGCUACAGGCAACUUAGCAAAUGGAUCCGGAAGUCAGUGCGGAGGACCCUGGCUCCAGUGGGGGAGGACUGGGGACACACGCUACACACAUACACACAUAUGAGAACACACACAUACAUGUGAGAUGUGACACACACAUGUGAGAACACACAUACUGAGAACACACACACACACACACACACACACAUGUGAGUCACCCAAAGGUCCCUAUGUUAUUGAUUUUCAAAUGCACACUUUCACACACAAGGAUACACUAACAGACCAACUCUUGCGGUCGCACUAGUGUGGAAUUCUCGGGUGUCAAGG
B9: ENSMUSG00000058297.31|Spock2|65:69;73:86;95:106;120:126;135:144;150:175 (ssRNA)
RNA: GGGAGUUCUACAGUCCGACGAUCGCUUCGAUAUCCGCAUGCUAACUUAGCAAAUGGAUCCGGAAGUCAGUGCGGAGGACCCUGGCUCCAGUGGGGGAGGACUGGGGACACACGCUACACACAUACACACAUAUGAGAACACACACAUACAUGUGAGAUGUGACACACACAUGUGAGAACACACAUACUGAGAACACACACACACACACACACACACACAUGUGAGUCACCCAAAGGUCCCUAUGUUAUUGAUUUUCAAAUGCACACUUUCACACACAAGGAUACACUAACAGACCAAAAUCAACUCUUGCGGUCGCACUAGUGUGGAAUUCUCGGGUGUCAAGG

In the test the target is TDP-43 (Homo sapiens, UniProt Q13148 1-414). The test is described as follows: RNA Bind-n-Seq with designed 260-mer pool; 25 mM Tris-HCl, 150 mM KCl, 3 mM MgCl2, BSA (printed 500 mg/mL), 20 units/mL SUPERase IN; pH not stated; 500 nM RNA pool, 1 h, 4 C; TDP-43 5, 50, 500 nM; high values mean tight binding. Particulars: protein: recombinant; tags: SBP (GST cleaved off with PreScission; pGEX-GST-SBP). In short, it runs like this: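 Streptavidin beads captured recombinant SBP-tagged TDP-43 at 5, 50 or 500 nM, and the beads were incubated for 1 h at 4 °C with 500 nM of an in vitro-transcribed pool of 260-nt 3′ UTR oligos in 25 mM Tris-HCl, 150 mM KCl, 3 mM MgCl2, BSA and SUPERase IN. After washing, bound RNA was eluted with biotin, reverse transcribed, PCR-amplified and sequenced. Binding is reported as R, the mapped-read-normalized abundance of each oligo in the bound sample divided by its abundance in the input. Two independent protein batches served as duplicates.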
Sequence of TDP-43 (Q13148 whole entry): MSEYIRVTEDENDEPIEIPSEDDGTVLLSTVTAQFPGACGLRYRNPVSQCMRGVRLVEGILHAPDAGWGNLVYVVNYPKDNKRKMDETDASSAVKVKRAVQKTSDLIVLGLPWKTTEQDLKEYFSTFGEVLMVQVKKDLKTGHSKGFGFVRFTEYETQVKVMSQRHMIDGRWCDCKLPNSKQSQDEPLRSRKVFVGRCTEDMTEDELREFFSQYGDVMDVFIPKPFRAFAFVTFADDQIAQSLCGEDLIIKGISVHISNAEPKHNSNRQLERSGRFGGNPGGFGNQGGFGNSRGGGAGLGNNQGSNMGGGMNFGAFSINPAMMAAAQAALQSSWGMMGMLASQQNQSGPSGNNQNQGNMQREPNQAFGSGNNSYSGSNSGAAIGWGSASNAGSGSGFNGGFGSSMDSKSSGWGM
With B1, the binding signal is 0.189 R (bound/input frequency ratio). As for B2, the binding signal is 0.367 R (bound/input frequency ratio).

For the molecule B3, the binding signal was 1.65 R (bound/input frequency ratio).

On to B4, for which the binding signal was 0.983 R (bound/input frequency ratio).

Regarding B5, the binding signal was 2.29 R (bound/input frequency ratio). As for B6, the binding signal was 0.437 R (bound/input frequency ratio). As for B7, the figure is 8.87 R (bound/input frequency ratio). The value for B8 was 2.07 R (bound/input frequency ratio).

Consider B9, for which the binding signal was 3.59 R (bound/input frequency ratio).
